The results in this text go back to PMC7862700, “An all-to-all approach to the identification of sequence-specific readers for epigenetic DNA modifications on cytosine”.

Common to all, as to test: DAPPL (digital affinity profiling via proximity ligation, sequencing); 10 mM Tris-HCl pH 7.5, 50 mM NaCl, 1 mM DTT, 4% glycerol, room temperature, 30 min; GST-TFs on glutathione beads, 16-mer random dsDNA library, 0.1% formaldehyde crosslink after washing; high values mean tight binding
The target in one test is HSF1 (Homo sapiens, UniProt Q00613 1-529). Particulars: protein: recombinant; tags: N-terminal GST; chain copies: 3; dsDNA, one strand shown. An outline of the steps: (§1)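 A tag-only sample was pooled with DNA-barcoded human transcription factors that had been expressed in yeast as GST fusions and captured on glutathione beads. The pools were incubated for 30 min at room temperature with 200 nmole of a random double-stranded 16-mer DNA library in Tris/NaCl/DTT/glycerol buffer, then washed, crosslinked with 0.1% formaldehyde, proximity-ligated (BsaI/T4 ligase, 1 h, 37 °C), PCR-amplified and sequenced on an Illumina NextSeq500. Binding signal is each hexamer's read frequency for a factor divided by its frequency for the tag-only sample.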

A further test has as its target T1, GABPA (Homo sapiens, UniProt Q06546 1-454).
T1 sequence: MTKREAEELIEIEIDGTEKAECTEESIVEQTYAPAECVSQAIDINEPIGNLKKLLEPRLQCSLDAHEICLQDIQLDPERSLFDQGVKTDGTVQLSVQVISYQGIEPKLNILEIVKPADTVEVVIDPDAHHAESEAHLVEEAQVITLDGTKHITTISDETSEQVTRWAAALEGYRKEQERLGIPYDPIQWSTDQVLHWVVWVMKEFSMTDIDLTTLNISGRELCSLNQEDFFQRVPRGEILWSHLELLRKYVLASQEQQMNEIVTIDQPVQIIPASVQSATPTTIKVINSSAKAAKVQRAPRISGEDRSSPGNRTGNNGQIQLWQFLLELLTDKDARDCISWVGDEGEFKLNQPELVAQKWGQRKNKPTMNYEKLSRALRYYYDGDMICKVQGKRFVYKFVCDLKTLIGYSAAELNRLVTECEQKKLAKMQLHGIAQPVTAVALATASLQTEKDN
The following applies: protein: recombinant; tags: N-terminal GST; dsDNA, one strand shown. The gist of the method: as §1

In another test the target is ELF1 (Homo sapiens, UniProt P32519 1-619). The following applies: protein: recombinant; tags: N-terminal GST; dsDNA, one strand shown. An outline of the steps:
as §1

In a further test the target is T2, ELK3 (Homo sapiens, UniProt P41970 1-407).
T2 sequence: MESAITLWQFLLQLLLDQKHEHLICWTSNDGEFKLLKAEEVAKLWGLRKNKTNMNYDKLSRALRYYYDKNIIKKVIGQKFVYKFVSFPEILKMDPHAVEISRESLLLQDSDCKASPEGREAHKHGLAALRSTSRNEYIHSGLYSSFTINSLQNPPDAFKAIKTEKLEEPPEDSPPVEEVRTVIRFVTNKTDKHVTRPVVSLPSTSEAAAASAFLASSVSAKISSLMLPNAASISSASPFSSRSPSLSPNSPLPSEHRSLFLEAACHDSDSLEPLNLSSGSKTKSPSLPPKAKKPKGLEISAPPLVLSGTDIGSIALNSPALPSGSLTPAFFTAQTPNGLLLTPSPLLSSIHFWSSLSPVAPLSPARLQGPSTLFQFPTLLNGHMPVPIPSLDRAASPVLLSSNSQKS
The following applies: protein: recombinant; tags: N-terminal GST; dsDNA, one strand shown. The gist of the method: as §1

A further test has as its target T3, FEV (Homo sapiens, UniProt Q99581 1-238).
T3 sequence: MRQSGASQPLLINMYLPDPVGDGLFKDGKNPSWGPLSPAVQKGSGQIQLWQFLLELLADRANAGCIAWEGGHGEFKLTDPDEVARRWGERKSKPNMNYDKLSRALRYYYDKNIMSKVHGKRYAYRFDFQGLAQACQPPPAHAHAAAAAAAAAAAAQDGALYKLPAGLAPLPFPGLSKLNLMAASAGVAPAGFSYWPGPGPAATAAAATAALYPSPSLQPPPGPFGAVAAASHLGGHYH
The following applies: protein: recombinant; tags: N-terminal GST; dsDNA, one strand shown. An outline of the steps: as §1

The target in a further test is T4, SPIC (Homo sapiens, UniProt Q8N5J4 1-248).
T4 sequence: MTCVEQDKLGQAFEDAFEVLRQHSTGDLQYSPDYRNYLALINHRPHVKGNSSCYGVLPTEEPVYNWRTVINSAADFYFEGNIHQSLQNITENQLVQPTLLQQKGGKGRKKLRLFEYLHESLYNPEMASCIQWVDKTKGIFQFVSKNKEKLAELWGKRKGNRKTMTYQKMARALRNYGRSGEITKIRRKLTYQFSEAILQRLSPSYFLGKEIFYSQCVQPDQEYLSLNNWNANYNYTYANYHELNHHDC
The following applies: protein: recombinant; tags: N-terminal GST; dsDNA, one strand shown. An outline of the steps:
as §1

The next test addresses CRX (Homo sapiens, UniProt O43186 1-299). The following applies: protein: recombinant; tags: N-terminal GST; dsDNA, one strand shown. The gist of the method:
as §1

A further test has as its target ETV1 (Homo sapiens, UniProt P50549 1-477). The following applies: protein: recombinant; tags: N-terminal GST; dsDNA, one strand shown. The gist of the method:
as §1

The next test addresses T5, ERF (Homo sapiens, UniProt P50548 1-548).
T5 sequence: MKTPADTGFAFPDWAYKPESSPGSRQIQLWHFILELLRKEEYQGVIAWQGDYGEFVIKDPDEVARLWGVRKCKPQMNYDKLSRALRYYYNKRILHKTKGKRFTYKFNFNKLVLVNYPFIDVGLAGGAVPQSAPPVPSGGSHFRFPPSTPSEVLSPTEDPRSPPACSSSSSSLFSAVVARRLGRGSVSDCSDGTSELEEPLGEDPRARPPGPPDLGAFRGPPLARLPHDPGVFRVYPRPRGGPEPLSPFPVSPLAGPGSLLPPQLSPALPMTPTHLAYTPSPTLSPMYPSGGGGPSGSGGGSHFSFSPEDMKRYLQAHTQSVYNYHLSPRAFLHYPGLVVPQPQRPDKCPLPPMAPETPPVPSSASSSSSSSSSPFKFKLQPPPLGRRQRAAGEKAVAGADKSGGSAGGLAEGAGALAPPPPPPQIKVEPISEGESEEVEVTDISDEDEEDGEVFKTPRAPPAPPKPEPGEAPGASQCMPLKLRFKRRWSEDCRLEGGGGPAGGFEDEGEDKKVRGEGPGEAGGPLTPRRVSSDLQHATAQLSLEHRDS
The following applies: protein: recombinant; tags: N-terminal GST; dsDNA, one strand shown. The gist of the method:
as §1

A further test concerns the target ETV6 (Homo sapiens, UniProt P41212 1-452). The following applies: protein: recombinant; tags: N-terminal GST; dsDNA, one strand shown. The gist of the method: as §1
Another test concerns the target T6, ELK1 (Homo sapiens, UniProt P19419 1-428).
T6 sequence: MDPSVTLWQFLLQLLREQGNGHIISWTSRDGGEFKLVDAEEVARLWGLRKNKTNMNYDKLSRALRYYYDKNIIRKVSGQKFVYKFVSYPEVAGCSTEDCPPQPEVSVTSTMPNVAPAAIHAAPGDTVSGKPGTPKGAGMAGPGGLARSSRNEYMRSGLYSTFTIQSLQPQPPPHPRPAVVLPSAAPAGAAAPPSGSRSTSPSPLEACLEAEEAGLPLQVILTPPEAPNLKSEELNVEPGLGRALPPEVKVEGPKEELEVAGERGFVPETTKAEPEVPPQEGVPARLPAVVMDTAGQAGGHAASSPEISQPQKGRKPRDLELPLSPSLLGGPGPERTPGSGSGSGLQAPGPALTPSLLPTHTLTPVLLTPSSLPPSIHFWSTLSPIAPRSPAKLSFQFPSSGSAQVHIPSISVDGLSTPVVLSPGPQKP
The following applies: protein: recombinant; tags: N-terminal GST; dsDNA, one strand shown. An outline of the steps:
as §1

A further test concerns the target T7, ERG (Homo sapiens, UniProt P11308 1-479).
T7 sequence: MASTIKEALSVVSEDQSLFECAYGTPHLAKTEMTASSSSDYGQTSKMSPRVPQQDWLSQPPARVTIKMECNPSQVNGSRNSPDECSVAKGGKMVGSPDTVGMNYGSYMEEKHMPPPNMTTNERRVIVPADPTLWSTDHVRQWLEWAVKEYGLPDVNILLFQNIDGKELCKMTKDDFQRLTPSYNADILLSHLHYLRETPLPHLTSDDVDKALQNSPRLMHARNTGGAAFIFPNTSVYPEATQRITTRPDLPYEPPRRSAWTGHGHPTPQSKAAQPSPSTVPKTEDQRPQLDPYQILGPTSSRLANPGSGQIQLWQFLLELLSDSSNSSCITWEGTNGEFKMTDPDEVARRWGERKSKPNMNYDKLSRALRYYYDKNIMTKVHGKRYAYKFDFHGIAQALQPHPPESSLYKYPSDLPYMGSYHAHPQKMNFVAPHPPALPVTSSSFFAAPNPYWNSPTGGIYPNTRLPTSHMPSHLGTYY
Particulars: protein: recombinant; tags: N-terminal GST; dsDNA, one strand shown. An outline of the steps: as §1

The target in a further test is T8, EHF (Homo sapiens, UniProt Q9NZC4 1-300).
T8 sequence: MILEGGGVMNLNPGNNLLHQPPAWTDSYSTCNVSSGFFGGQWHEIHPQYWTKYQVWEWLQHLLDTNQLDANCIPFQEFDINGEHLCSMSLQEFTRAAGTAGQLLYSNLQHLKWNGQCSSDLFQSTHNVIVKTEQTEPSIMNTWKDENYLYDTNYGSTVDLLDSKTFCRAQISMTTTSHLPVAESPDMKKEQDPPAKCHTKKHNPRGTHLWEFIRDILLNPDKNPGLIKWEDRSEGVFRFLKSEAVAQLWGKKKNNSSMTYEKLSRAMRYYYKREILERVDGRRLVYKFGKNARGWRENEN
The following applies: protein: recombinant; tags: N-terminal GST; dsDNA, one strand shown. An outline of the steps: as §1

The next test deals with ELF4 (Homo sapiens, UniProt Q99607 1-663). Particulars: protein: recombinant; tags: N-terminal GST; dsDNA, one strand shown. The gist of the method: as §1
For another test, the target named is T9, ETV7 (Homo sapiens, UniProt Q9Y603 1-341).
T9 sequence: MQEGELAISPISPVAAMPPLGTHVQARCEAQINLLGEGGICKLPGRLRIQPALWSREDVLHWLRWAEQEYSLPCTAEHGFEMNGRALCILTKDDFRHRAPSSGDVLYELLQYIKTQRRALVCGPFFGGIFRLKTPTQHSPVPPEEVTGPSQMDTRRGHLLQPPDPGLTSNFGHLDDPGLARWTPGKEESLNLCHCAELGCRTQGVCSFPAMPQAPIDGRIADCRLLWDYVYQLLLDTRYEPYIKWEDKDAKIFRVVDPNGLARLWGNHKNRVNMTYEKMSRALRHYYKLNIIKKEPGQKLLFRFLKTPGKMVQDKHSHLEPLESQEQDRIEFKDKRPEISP
The following applies: protein: recombinant; tags: N-terminal GST; dsDNA, one strand shown. The gist of the method: as §1

Sequence of HSF1 (Q00613 whole entry, the tested form may be a part): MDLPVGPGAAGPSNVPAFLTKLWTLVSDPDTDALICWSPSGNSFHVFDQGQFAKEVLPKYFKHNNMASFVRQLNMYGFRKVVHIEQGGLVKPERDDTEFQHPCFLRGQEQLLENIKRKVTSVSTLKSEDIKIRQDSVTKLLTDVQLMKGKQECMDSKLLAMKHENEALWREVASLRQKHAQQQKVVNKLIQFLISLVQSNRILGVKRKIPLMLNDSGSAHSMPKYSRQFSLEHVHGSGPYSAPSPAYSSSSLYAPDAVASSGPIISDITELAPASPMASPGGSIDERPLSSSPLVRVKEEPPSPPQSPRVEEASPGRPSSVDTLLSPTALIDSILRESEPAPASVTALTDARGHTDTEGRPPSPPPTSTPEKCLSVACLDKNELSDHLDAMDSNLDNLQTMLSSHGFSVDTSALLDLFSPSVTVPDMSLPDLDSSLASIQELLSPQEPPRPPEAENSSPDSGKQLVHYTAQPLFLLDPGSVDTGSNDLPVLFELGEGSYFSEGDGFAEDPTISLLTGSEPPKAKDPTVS
Sequence of CRX (O43186 whole entry): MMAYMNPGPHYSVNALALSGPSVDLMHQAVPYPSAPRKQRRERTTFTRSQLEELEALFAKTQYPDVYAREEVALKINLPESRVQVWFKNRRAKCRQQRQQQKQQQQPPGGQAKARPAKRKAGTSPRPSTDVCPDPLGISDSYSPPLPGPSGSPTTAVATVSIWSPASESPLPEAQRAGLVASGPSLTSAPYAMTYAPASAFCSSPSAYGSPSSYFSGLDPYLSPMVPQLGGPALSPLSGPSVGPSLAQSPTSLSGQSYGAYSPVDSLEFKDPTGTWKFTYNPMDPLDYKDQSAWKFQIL
Sequence of ELF1 (P32519 whole entry): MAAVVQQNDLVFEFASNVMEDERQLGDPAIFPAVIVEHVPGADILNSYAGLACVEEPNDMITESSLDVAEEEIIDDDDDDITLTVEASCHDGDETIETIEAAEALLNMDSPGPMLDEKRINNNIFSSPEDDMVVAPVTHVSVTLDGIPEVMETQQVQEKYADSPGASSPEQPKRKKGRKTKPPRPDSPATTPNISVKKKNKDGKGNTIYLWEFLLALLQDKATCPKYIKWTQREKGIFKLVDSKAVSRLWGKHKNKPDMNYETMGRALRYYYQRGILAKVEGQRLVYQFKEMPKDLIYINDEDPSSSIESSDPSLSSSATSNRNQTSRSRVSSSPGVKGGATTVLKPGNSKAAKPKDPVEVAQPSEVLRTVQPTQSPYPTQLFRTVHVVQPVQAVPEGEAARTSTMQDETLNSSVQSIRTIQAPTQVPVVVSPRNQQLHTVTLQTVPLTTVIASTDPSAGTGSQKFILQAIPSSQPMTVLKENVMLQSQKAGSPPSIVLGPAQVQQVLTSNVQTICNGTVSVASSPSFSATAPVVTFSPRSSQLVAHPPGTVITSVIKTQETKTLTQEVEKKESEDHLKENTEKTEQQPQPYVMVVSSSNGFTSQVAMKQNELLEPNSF
Sequence of ETV6 (P41212 whole entry): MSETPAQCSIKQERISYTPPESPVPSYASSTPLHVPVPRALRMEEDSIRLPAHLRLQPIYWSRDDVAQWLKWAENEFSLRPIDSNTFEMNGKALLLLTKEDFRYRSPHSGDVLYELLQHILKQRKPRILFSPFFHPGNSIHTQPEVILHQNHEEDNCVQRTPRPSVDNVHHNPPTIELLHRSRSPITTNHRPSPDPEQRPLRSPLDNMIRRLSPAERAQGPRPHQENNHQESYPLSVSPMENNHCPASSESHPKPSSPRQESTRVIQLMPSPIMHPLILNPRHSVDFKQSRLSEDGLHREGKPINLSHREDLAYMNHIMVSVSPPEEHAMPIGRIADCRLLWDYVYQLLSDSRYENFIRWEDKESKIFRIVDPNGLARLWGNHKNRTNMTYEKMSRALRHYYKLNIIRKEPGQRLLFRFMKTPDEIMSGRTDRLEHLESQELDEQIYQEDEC
Sequence of ELF4 (Q99607 whole entry): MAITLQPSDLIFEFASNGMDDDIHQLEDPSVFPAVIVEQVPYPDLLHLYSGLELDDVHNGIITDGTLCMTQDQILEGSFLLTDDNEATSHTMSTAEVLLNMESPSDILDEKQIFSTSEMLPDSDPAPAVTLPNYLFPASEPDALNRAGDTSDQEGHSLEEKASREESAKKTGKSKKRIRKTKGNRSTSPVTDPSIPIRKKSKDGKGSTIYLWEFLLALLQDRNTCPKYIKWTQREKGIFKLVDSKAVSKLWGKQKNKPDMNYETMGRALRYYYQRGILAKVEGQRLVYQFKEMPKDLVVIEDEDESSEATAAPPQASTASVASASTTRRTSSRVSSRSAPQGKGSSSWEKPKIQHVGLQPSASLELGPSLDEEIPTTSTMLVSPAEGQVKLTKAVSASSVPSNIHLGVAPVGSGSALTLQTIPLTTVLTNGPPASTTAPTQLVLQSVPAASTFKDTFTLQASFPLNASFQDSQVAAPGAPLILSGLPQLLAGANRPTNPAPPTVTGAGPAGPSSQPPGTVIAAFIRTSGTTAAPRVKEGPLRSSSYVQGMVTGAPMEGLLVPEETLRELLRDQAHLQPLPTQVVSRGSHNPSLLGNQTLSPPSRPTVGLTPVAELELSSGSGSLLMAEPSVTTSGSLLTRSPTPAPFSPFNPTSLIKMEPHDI
Sequence of ETV1 (P50549 whole entry): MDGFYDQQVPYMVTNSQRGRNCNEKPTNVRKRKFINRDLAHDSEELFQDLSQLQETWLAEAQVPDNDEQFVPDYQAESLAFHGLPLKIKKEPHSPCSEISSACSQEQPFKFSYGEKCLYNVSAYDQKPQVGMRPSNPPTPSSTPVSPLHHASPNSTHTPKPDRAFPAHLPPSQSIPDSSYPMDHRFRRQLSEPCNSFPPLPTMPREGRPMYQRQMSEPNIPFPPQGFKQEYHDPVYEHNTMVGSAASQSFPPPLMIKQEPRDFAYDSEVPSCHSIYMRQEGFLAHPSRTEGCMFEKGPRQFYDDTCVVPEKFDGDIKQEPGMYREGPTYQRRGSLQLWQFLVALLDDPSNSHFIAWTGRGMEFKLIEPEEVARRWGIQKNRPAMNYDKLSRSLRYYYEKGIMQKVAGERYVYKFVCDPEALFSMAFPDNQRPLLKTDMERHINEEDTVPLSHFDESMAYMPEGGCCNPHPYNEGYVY

Take CATAGA: the binding signal in the test with HSF1 is 1.15 fold enrichment (6-mer frequency, TF over GST control).

Turning to GGGAAT, the binding signal with HSF1 was 1.09 fold enrichment (6-mer frequency, TF over GST control).

On to TAGAAC, for which the binding signal with GABPA was 1.03 fold enrichment (6-mer frequency, TF over GST control); with ELF1 it was 1.01 fold enrichment (6-mer frequency, TF over GST control); with ELK3, 1.03 fold enrichment (6-mer frequency, TF over GST control); with FEV, 1 fold enrichment (6-mer frequency, TF over GST control); with HSF1 it was 2.74 fold enrichment (6-mer frequency, TF over GST control); with SPIC it was 1 fold enrichment (6-mer frequency, TF over GST control). In addition, the binding signal is 1.43 fold enrichment (6-mer frequency, TF over GST control) with CRX; 1.07 fold enrichment (6-mer frequency, TF over GST control) with ETV1; 1.02 fold enrichment (6-mer frequency, TF over GST control) with ERF; 1.09 fold enrichment (6-mer frequency, TF over GST control) with ETV6.

For the sequence TCGGCT, the binding signal with ELK1 is 1.02 fold enrichment (6-mer frequency, TF over GST control); with GABPA, 1.03 fold enrichment (6-mer frequency, TF over GST control); in the test with ERG, 1.09 fold enrichment (6-mer frequency, TF over GST control); with EHF it was 1.02 fold enrichment (6-mer frequency, TF over GST control); with HSF1 it was 1.15 fold enrichment (6-mer frequency, TF over GST control); in the test with ELF4, 1.1 fold enrichment (6-mer frequency, TF over GST control). In addition, the binding signal with CRX was 1.34 fold enrichment (6-mer frequency, TF over GST control); in the test with ETV7, 1.05 fold enrichment (6-mer frequency, TF over GST control).
